Several values for one entry are separate records, joined by “and”; a condition that tells them apart may be missing. Identical values can stand only once. Records with an inconclusive call do not appear. Activity calls are given as the source filed them. The calls were made as follows: active = hit-call score of the fitted dose curve at least 0.9, where 1 is the maximum; inconclusive = response in the unintended direction; inactive = score below 0.9.

The AC50 is the concentration giving half of the maximal activity seen.

Chain of Cellular tumor antigen p53 (Homo sapiens) (P04637 whole entry, looked up, the tested form may be a part): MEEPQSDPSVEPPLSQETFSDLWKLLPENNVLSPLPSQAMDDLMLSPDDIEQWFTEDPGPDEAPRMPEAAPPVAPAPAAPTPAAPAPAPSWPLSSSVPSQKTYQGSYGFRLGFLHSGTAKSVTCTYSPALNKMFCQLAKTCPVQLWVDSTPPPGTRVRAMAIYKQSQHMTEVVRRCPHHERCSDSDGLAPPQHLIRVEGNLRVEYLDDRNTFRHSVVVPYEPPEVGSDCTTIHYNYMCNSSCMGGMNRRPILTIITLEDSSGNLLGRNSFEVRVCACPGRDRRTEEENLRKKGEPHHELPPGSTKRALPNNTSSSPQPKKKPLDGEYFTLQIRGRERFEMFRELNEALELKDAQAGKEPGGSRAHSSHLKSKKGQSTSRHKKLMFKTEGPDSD

The target of this assay is Cellular tumor antigen p53 (Homo sapiens) (UniProt P04637). The experiment in a line: TOX21_p53_BLA_p5_ratio: Tox21 HCT-116 p53 Agonism Beta-lactamase Assay, Ratio, Phase 5 (AID 2283599). The text has this:
TOX21_p53_BLA_p5 is a cell-based, single-readout assay that uses HCT116, a human intestinal cell line, […] in a 1536-well plate.TOX21_p53_BLA_p5_ratio is an assay readout measuring reporter gene via receptor activity and designed using inducible reporter (beta lactamase induction) detected with GAL4 b-lactamase reporter gene. The signal is derived from the ratio of cleaved (ch2) to uncleaved (ch1) reporter gene substrate used as the measure of target activity.Data from the assay component TOX21_p53_BLA_p5_ratio was analyzed into 1 assay endpoint. This assay endpoint, TOX21_p53_BLA_p5_ratio, was analyzed in the positive analysis fitting direction relative to DMSO as the negative control and baseline of activity. Using a type of inducible reporter, gain-of-signal activity can be used to understand changes in the reporter gene as they relate to the gene TP53. Furthermore, this assay endpoint can be referred to as a primary readout, because this assay has produced multiple assay endpoints and this ratio serves a reporter gene function to understand target activity. To generalize the intended target to other relatable targets, this assay endpoint is annotated to the DNA binding intended target family, where the subfamily is tumor suppressor.
Thawing Method: Place 14 mL of pre-warmed thaw medium into a 15 mL of conical tub. Remove the vial of cells to be thawed from liquid nitrogen and thaw rapidly by placing at 37C in a water bath with gentle agitation for 1-2 minutes. Decontaminate the vial by wiping with 70% ethanol before opening in a biological safety cabinet. Transfer the vial contents drop-wise into 14 mL of thaw medium in a sterile 15-mL conical tub. Centrifuge cells at 900 rpm for 4 minutes and resuspend in thaw medium. Transfer contents to the T75 tissue culture flask containing Thaw Medium and place flask in a humidified 37C/5% CO2 incubator. Switch to growth medium at first passage.Propagation Method: Aspirate medium, rinse once in DPBS, add 0.25% Trypsin/EDTA and swirl to coat the cell evenly. Add an equal volume of Growth Medium to inactivate Trypsin after 2-3 minutes incubation at 37C. Centrifuge cells at 900 rpm for 4 minutes and resuspend in growth medium. Cell should be passage or fed at least twice a week.Assay Protocol: Harvest cells from culture in growth medium and resuspend in assay medium. 2.2 Dispense 4000 cells/5 uL/well into 1536-well black/clear bottom plates using a Multidrop dispenser. After the cells were incubated at 37C for 5 hours, 23 nL of compounds dissolved in DMSO were transferred to the assay plate by a PinTool resulting in a 217-fold dilution. Incubate the plates for 16 hours at 37C, 5% CO2. Add 1 uL of 6X LiveBLAzer FRET B/G (CCF4-AM) Substrate Mixture to each well using a BioRAPTR dispenser and incubate the plates at room temperature for 2 hours. Measure fluorescence intensity at 460 and 530 nm emission and 405 nm excitation by an Envision detector. Data is expressed as the ratio of 460nm/530nm emissions. Add 4 uL of Cell-titer Glo to each well using BioRAPTR and incubate the plates at room temperature for 2 hours. Measure fluorescence intensity by a VewLux plate reader.
With `Cc1cc(C(C)(C)c2ccc(O)c(C)c2)ccc1O`, the outcome was inactive.

Take `N#CS`: the outcome was inactive. Same read-out and setting: the entry for `c1ccc(-c2cccc(-c3ccccc3)c2)cc1` is “inactive”. Same read-out and setting: the entry for `O=C(NC(=O)c1c(F)cccc1F)Nc1cc(Cl)c(OC(F)(F)C(F)C(F)(F)F)cc1Cl` (stereo not given) is “inactive”; for `CCCSP(=S)(OCC)Oc1ccc(SC)cc1` (stereo not given) it is “inactive”. Still for that read-out and setting: the entry for `O=NN1CCCCCCC1` is “inactive”. Consider `O=C(Nc1ccc(Br)cc1)c1cc(Br)cc(Br)c1O`, for which the AC50 is 1.11 µM (active) and 782 nM (active) and 7.78 µM (active). `CCN(CC)C(=O)C(Cl)=C(C)OP(=O)(OC)OC`: the result was inactive. On the same count and under the same terms, the same measure for `CCOc1ccc(N)cc1`: “inactive”. Take `O=C1c2ccccc2C(=O)C1C(=O)C(c1ccccc1)c1ccc(Cl)cc1` (stereo not given): the outcome was inactive. The same measure, in the same setting: the entry for `CCOc1cc(C=O)ccc1O` is “inactive”. For the compound `CCOC(=O)OC1=C(c2cc(C)ccc2C)C(=O)NC12CCC(OC)CC2` (stereo not given), the AC50 is 26.3 µM (active). In the case of `Nc1ccc(Br)cc1`, the result was inactive. Take `C[CH2][Hg][S]c1ccccc1C(=O)O`: the AC50 was 350 nM (active) and 3 µM (active). In the case of `CCCCOC(=O)COC(=O)c1ccccc1C(=O)OCCCC`, the result was inactive. The same measure, in the same setting: the entry for `CC(C)[C@@H](Nc1ccc(C(F)(F)F)cc1Cl)C(=O)OC(C#N)c1cccc(Oc2ccccc2)c1` (stereo not given in full) is “inactive”; for `N#Cc1ccncc1` it is “inactive”. Same read-out and setting: the same measure for `O=NN1CCOCC1`: “inactive”; for `C=CC(=O)OCC(COC(=O)C=C)(COC(=O)C=C)COC(=O)C=C`: “inactive”. For `COP(=S)(OC)Oc1cc(Cl)c(I)cc1Cl`, the result was inactive. Same read-out and setting: the same measure for `CCOC(=O)C(SP(=S)(OC)OC)c1ccccc1` (stereo not given): “inactive”; for `CC(C)C(C)(N)C#N` (stereo not given): “inactive”. Regarding `C=CC(=O)[O][Sn]([CH2]CCC)([CH2]CCC)[CH2]CCC`, the AC50 is 13.4 µM (active). As for `O=C(O)COc1ccc(Cl)cc1`, the result was inactive. In the case of `O=[N+]([O-])c1ccc(Nc2ccccc2)cc1`, the AC50 was 52.5 µM (active) and 84.9 µM (active). `O=C(NC(=O)c1c(F)cccc1F)Nc1cc(Cl)c(F)c(Cl)c1F`: the result was inactive. Turning to `CCCCCCCCCCCCCCC(Br)C(=O)O` (stereo not given), the AC50 was 70.6 µM (active). For `CC1(C)[C@H](C(=O)O[C@H](C#N)c2cccc(Oc3ccccc3)c2)[C@@H]1/C=C(\Cl)C(F)(F)F`, the outcome was inactive. On the same count and under the same terms, the entry for `CC(C)(C1CCC(O)CC1)C1CCC(O)CC1` (stereo not given) is “inactive”; for `CC(C)(C)c1cc([N+](=O)[O-])cc(C(C)(C)C)c1O` it is “inactive”; for `Cc1cc(-c2cc(C)c(N)c(C)c2)cc(C)c1N` it is “inactive”. On the same count and under the same terms, the entry for `c1ccc2c(c1)Oc1ccccc1O2` is “inactive”. For the compound `OC[P+](CO)(CO)CO`, the result was inactive. Same read-out and setting: the same measure for `O=[N+]([O-])c1ccccc1O`: “inactive”. Consider `CC(C)[N+](=O)[O-]`, for which the result was inactive.

As to `O=C(Cc1ccccc1)OCCc1ccccc1`, the outcome was inactive.

For the compound `CCOP(=S)(OCC)Oc1ccc(Cl)cc1Cl`, the outcome was inactive. Regarding `O=C(NC(=O)c1c(F)cccc1F)Nc1cc(Cl)c(Oc2ncc(C(F)(F)F)cc2Cl)c(Cl)c1`, the AC50 is 13.7 µM (active). In the case of `O=C=Nc1ccc(Cl)cc1`, the result was inactive. Same read-out and setting: the same measure for `Cc1cccc(C)c1NC(=O)CN1CCCC1=O`: “inactive”.

The values are drawn from PubChem BioAssay (EPA / NIEHS).
